From PubChem BioAssay
HepG2 viability = kills HepG2 cells in TGF-b inhibitor counter-screen. HepG2 CAGA-GFP viability, ATP luminescence, 18 h. actives 0.76% (n = 410,000). Potency, µM (highest dose often 46.1 µM), inactives show at the highest dose activity change, negative = cytotoxicity, usual class: cytotoxic. AID 588856
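HepG2 CAGA-GFP cells (1000/well, DMEM with 1% FBS) received compound, then TGF-beta at 500 pg/mL final, and were incubated 18 hours at 37 degrees C. Viability was read by CellTiter-Glo luminescence. Media-only wells were set as complete cell-killing and DMSO as no toxicity.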
TGFb SMAD3 inh = blocks TGF-b signaling; AID 588855; Potency, µM (series often up to 46.1 µM), for inactives: top-dose activity, negative = inhibition, actives largely listed as inhibitors; actives 1.2% (n = 410,000); HepG2 CAGA-GFP TGF-b/SMAD3 reporter, GFP fluorescence, 18 h; TGF-beta stimulated, 500 pg/mL final; also: % is scaled to controls: 0 for no effect and ±100 for the full control effect; nearly all actives have a fitted effect of over 65% in size
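Using HEPG2 CAGA-GFP reporter cells at 1000 cells/well, we pinned test compounds, stimulated with recombinant TGF-beta (500 pg/mL final) and measured total well GFP after 18 h.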
HT1080-NT tox = kills 2HG-producing HT-1080-NT fibrosarcoma cells. HT-1080-NT fibrosarcoma viability, CellTiter-Glo ATP luminescence, 48 h. Potency, µM (series often up to 46.1 µM), inactives show at the top dose activity, negative = less viability, most hits filed as cytotoxic. actives 1.6% (n = 360,000);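 also: NT is the 2HG producing partner of a matched IDH1 knockdown line; 0% = DMSO-treated cells and -100% = media-only wells without cells; nearly all actives have a fitted effect of over 55% in size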
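Compounds were tested in concentration-response format on HT-1080-NT cells for 48 hours at 37 degrees C. Cell viability came from CellTiter-Glo luminescence; curves were classified by r2, response magnitude and activity.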
S2 tox = reduces viability in counter-screen for ATXN expression inhibitors; S2 cells (HEK-293 line with an ATXN2-luciferase reporter) viability, CellTiter-Fluor protease fluorescence, 24 h; Potency, µM (top dose mostly 56.7 µM), actives largely listed as cytotoxic; actives 0.49% (n = 400,000); also: nearly all actives have a fitted effect of over 40% in size
HT1080 IDH1KD tx = toxicity to HT-1080 IDH1 knockdown cells (counter line). Potency, µM (titrated, usually from 46.1 µM), inactives show at the top dose activity, negative = toxicity, hits mostly cytotoxic. HT-1080 IDH1 knockdown viability, ATP luminescence, 48 h. actives 2% (n = 360,000);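 also: 0% = DMSO wells and -100% = cell-free medium wells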
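Using the IDH1-knockdown HT-1080 line run in the same batch and compound series as the NT line, viability after 48 h at 37 °C was determined by CellTiter-Glo luminescence and expressed as % activity.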
ATXN2 expr inh = ATXN2 expression inhibition. Potency, µM (top dose mostly 57 µM), without a hit: at the top dose activity change, negative = inhibition, usual class: inhibitors. actives 0.72% (n = 360,000). HEK-293 ATXN2-luciferase reporter, luminescence, 24 h; also: % is scaled to controls: 0 for no effect and ±100 for the full control effect; nearly all actives have a fitted effect of over 55% in size
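qHTS (up to 57 uM final) was run with 24 h compound exposure of reporter cells at 37 °C. Each well was multiplexed: SteadyGlo luminescence measured ATXN2-luciferase expression after a fluorogenic Gly-Phe-AFC viability readout (25 uM final).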
Numbers without * were called inactive; i = inactive; ? = inconclusive; nt = not tested or not shown; [ ] = remark or other dose. Sampled rows, rich in hits. Any-hit rate of the full collection: about 3.9%. Calls follow the shape of the dose curve; as a rule, active = well fitted curve in the direction sought with a large enough effect; inconclusive = small, poorly fitted or top-dose-only effect, or another doubt; inactive = no such curve, though single readings can be large; an effect the other way counts as inactive or inconclusive. Potency is read from the fitted curve at half-maximal effect.

SMILES	HepG2 viability	TGFb SMAD3 inh	HT1080-NT tox	S2 tox	HT1080 IDH1KD tx	ATXN2 expr inh
O=C1C=C(NCCc2cc(Br)c(O)c(Br)c2)C(=O)c2ncccc21	7.08µM*	?	?	?	10.3µM*	9.47µM*
CCOc1cc2c3c(c1)C1(OCCO1)C(=O)N3C(C)(C)CC2C (stereo unspecified)	0.0%	12.8%	-1.4%	i	-2.3%[9.24 µM]	-2.8%
CN(C)c1ccc(/C=C/c2ccnc3c(O)cccc23)cc1	-3.7%	-0.8%	nt	nt	nt	nt
O=C(NC(c1ccc(F)cc1)c1ccc2ccccc2n1)C1CCN(CCOc2ccc(Cl)cc2Cl)CC1 (stereo unspecified)	11.2µM*	?	?	nt	11.6µM*	?
Cc1cc(OCC(=O)N2CCC(c3nc4ccccc4s3)CC2)ccc1Cl	-10.4%	10µM*	nt	?	nt	?
O=C(CCl)N1N=C(c2ccco2)CC1c1cccs1 (stereo unspecified)	-86.4%	?	?	nt	23.1µM*	?
CC(Oc1ccc(F)cc1)C(=O)N1CCC(c2nc3ccccc3s2)CC1 (stereo unspecified)	12.6µM*	?	nt	?	nt	?
O=C(NCc1cccnc1)c1cccc(S(=O)(=O)Nc2ccc(F)cc2)c1	-29.3%	1.7%	-4.5%	i	-14.1%	-6.2%
CCOC(=O)C1(Nc2nccs2)Sc2ccccc2NC1=O (stereo unspecified)	-22.4%	-10.0%	10.3µM*	?	8.2µM*	-19.4%
CC(Nn1cnnc1)c1cc(Cl)ccc1O (stereo unspecified)	7.5%	16.9%	-4.5%	i	-1.0%	2.7%
CN(C)c1ccc(/C=C2/CCCc3c2nc2ccccc2c3C(=O)O)cc1	-0.7%	-23.3%	nt	nt	nt	nt
Cc1cc(C)c2c(C)nn(C3CCCCC3)c2n1	-2.0%	-24.3%	-3.0%[9.24 µM]	i	0.7%	3.0%
COc1cc(C(=O)N/N=C(\c2ccccc2)c2ccccn2)cc(OC)c1OC	-23.8%	-4.3%	?	i	?	2.51µM*
COc1ccc(CN2CCOc3ccc(CN4CCC(Oc5cccnc5)CC4)cc3C2)cc1C	nt	nt	nt	i	nt	nt
COc1cccc(NC(=O)CSc2nc3c(sc4ccccc43)c(=O)n2CCCN2CCCC2)c1	-74.5%	?	-12.1%	22.4µM*	-8.6%	nt
Cc1cc(Cl)n2ncc(-c3ccccc3)c2n1	-17.2%	1.3%	18.4µM*	i	?	28.2%
CCCCN(CCCNC(=O)c1ccc2c(c1)NC(=O)CN2C)c1ccccc1	15.8µM*	?	?	17.8µM*	?	nt
COc1ccc(Nc2oc(COc3ccc(C)cc3)nc2C#N)cc1	-22.8%	?	3.9%	nt	-4.9%	nt
CC(C)(C)C(=O)C(Oc1ccc(Cl)cc1)n1ccnc1 (stereo unspecified)	nt	nt	nt	i	nt	2.3%
COC(=O)c1ccccc1-c1cc(C)cc2c1OC(CNC(=O)C1CCCO1)C2 (stereo unspecified)	nt	nt	nt	i	nt	nt
CCN1CCN(CCCNC(=O)c2ccc(/C=C3/Sc4ccccc4N(Cc4ccccc4F)C3=O)cc2)CC1	11.2µM*	?	18.4µM*	i	14.6µM*	?
CN(CC(=O)N1CCOCC1)Cc1c(Cl)cccc1NC(=O)c1ccccc1	nt	nt	nt	i	nt	nt
COc1ccccc1OCc1nc(-c2cccc(C)c2)no1	3.0%	4.0%	nt	i	nt	43.2%
COc1ccc(CC(=O)N/N=C/c2c(C)n(C)c3ccccc23)cc1OC	-26.7%	?	?	?	13µM*	nt
O=C(Nc1csc([N+](=O)[O-])c1)Nc1c(Cl)cccc1Cl	-18.9%	-17.6%	-15.5%	i	0.5%	nt
SMILES	HepG2 viability	TGFb SMAD3 inh	HT1080-NT tox	S2 tox	HT1080 IDH1KD tx	ATXN2 expr inh
CC1(C)CC(=O)C=C(c2ccc(Oc3ccccc3)cc2)C1=O	-31.5%	-11.0%	-0.3%	?	0.7%	11.3%
Nc1cccc(Oc2cnccn2)c1	5.2%	-2.1%	3.4%	i	0.2%	nt
Cc1cccc(C2=NN(c3ccccc3)[C@@H](C(=O)N3CCOC3=O)[C@@H]2c2ccc(Cl)cc2)c1	-20.7%	?	-8.8%	nt	-19.1%	6.8%
CCOc1cc(CNCCCN2CCOCC2)ccc1OCC(=O)Nc1cccc2ccccc12	-72.1%	-21.1%	10µM*	?	11.2µM*	-33.2%
O=C(NC(CSCc1ccccc1)C(=O)N/N=C/c1ccc(O)cc1O)c1ccc([N+](=O)[O-])cc1 (stereo unspecified)	-61.0%	?	2.82µM*	i	0.891µM*	3.16µM*
O=C1OCC2=C1C(c1ccc(F)cc1)c1cc3c(cc1N2)OCCO3 (stereo unspecified)	6.3%	?	0.184µM*	i	0.184µM*	-3.9%
CC(=O)c1ccc(NCC(=O)N2CCN(S(=O)(=O)c3ccccc3)CC2)cc1	-9.5%	-21.9%	11.3%	?	-2.6%	nt
NS(=O)(=O)c1ccc(N2N=C(c3ccccc3)CC2c2cccc(F)c2)cc1 (stereo unspecified)	-83.2%	?	-4.1%	i	-6.2%	2.2%
O=C(Nc1ncc(Cc2ccc(SC(F)F)cc2)s1)c1ccc(OC(F)F)cc1	-30.3%	?	0.0731µM*	?	0.0461µM*	?
CC(=O)N1c2ccccc2C(=O)C1N1CCN(c2cccc(Cl)c2)CC1 (stereo unspecified)	11.6%	2.6%	nt	nt	nt	nt
Cc1cccc(Nc2nc(C)cc(C)n2)c1	-2.6%	12.7%	11.6%	i	16.5%	nt
CCOC(=O)N1CCN(S(=O)(=O)c2ccc(C(=O)N(CCCN(C)C)c3nc4ccc(CC)cc4s3)cc2)CC1	-13.4%	0.0%	?	i	16.4µM*	?
COC(=O)[C@@H]1CCCN1C(=O)c1c(OC)cc(=O)n2c1CCN(Cc1ccc(C)o1)CC2	nt	nt	nt	i	nt	nt
NC(=O)/C=C/C(=O)Nc1ccc(Cl)cc1	4.9%	-24.0%	-1.8%	?	?	?
CCS(=O)(=O)c1ncc(Cl)c(C(=O)Nc2ccccc2)n1	17.8µM*	10µM*	nt	14.1µM*	nt	11.2µM*
